What follows are targets tested with ClCC(=O)N1CCC(CC#N)C1 (assay: log2 ratio of Biotin-Ahx-Ub-VS probe labelling (compound/DMSO); higher = less target engagement, active = hit call of the paper (q ≤ 0.05, log2 ratio ≤ -1)). Conditions: compound concentration: 50uM; treatment time: 3 h.
Method: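 Round 2 competitive ABPP in HEK293T lysate. Purified HTC-D2B compounds were tested at 50 and 200 µM for 3 h, followed by Biotin-Ahx-Ub-VS enrichment and diaPASEF LC-MS/MS. Values are the average log2 ratio (compound/DMSO) from an unpaired t-test (n=3 treated, n=26 DMSO).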

Sequence of UniProt Q9NP73 (Q9NP73 whole entry): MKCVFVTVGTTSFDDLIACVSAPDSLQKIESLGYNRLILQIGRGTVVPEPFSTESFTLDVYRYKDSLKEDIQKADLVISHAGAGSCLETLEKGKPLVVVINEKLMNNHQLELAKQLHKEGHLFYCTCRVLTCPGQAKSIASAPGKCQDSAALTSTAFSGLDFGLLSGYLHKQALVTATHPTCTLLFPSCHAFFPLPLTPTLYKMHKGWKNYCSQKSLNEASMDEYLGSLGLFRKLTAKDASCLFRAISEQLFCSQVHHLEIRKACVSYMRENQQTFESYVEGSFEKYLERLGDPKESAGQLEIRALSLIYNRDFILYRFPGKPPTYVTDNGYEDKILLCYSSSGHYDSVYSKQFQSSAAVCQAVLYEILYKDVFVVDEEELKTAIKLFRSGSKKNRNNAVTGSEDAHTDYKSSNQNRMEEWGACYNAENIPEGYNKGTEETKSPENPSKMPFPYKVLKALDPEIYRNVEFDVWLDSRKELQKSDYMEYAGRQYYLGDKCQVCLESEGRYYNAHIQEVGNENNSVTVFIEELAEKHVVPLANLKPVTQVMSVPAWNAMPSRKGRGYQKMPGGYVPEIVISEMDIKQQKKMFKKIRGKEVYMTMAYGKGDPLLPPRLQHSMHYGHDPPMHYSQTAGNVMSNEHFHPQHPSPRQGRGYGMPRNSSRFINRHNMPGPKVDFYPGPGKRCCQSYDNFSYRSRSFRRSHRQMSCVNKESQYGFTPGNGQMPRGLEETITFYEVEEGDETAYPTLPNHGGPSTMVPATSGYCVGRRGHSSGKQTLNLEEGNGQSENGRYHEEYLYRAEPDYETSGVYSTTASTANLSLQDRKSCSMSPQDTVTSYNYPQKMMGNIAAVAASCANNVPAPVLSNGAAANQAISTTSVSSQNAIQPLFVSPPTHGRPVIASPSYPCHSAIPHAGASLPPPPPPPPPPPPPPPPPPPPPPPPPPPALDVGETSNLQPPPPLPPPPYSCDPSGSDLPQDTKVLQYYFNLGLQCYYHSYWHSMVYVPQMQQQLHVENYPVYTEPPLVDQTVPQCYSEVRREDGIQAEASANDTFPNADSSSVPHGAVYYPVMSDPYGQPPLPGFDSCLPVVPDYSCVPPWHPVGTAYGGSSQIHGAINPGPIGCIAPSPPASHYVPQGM
Sequence of UniProt P51784 (P51784 whole entry): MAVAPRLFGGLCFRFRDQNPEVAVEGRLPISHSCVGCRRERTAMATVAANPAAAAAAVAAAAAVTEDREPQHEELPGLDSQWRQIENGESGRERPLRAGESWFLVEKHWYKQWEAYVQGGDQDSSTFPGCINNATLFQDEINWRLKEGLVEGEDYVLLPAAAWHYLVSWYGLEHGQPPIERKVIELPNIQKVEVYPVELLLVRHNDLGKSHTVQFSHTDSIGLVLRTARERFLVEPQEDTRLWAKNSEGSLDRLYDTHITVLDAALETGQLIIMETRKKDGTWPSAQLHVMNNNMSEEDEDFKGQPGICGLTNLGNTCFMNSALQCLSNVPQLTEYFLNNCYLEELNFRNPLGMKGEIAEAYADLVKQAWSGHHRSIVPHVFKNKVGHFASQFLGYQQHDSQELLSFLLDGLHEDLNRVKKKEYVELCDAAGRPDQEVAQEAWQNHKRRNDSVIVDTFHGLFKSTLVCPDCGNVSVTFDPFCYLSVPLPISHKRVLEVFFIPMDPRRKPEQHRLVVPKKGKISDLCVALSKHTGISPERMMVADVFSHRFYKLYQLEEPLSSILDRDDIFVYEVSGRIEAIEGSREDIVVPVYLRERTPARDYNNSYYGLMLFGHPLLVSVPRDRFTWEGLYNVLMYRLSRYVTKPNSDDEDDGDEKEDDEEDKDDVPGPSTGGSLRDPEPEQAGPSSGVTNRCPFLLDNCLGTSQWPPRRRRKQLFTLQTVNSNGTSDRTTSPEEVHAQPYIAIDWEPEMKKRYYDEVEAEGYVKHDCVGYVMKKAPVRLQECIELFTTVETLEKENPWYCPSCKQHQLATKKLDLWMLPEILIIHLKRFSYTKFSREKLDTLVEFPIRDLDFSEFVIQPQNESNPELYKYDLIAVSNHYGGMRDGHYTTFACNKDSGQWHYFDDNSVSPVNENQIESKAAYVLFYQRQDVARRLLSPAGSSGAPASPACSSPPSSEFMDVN
Sequence of UniProt Q5T2D3 (Q5T2D3 whole entry): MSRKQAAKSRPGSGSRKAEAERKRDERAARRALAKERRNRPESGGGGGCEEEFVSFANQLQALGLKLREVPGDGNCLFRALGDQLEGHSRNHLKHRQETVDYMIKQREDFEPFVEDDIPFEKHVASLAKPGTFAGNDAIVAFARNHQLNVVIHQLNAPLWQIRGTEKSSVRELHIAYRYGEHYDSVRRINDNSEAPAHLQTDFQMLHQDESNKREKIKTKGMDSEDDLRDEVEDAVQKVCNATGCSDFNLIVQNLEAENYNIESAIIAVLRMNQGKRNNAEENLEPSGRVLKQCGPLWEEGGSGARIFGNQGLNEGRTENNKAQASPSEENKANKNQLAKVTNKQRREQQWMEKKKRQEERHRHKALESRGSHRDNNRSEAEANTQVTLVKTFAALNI
Sequence of UniProt P54578 (P54578 whole entry): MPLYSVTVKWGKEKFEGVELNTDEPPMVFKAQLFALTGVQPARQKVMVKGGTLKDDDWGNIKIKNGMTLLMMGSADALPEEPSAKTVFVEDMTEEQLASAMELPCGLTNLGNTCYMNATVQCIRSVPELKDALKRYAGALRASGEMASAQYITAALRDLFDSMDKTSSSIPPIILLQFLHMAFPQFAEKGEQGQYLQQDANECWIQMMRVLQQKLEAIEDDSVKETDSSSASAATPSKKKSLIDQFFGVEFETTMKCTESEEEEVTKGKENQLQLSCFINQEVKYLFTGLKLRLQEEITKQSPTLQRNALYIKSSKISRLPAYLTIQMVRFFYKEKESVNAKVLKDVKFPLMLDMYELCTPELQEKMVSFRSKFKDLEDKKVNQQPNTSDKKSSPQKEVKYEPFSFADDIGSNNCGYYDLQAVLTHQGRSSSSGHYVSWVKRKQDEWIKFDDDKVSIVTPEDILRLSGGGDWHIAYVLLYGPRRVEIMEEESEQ
Sequence of UniProt P62068 (P62068 whole entry): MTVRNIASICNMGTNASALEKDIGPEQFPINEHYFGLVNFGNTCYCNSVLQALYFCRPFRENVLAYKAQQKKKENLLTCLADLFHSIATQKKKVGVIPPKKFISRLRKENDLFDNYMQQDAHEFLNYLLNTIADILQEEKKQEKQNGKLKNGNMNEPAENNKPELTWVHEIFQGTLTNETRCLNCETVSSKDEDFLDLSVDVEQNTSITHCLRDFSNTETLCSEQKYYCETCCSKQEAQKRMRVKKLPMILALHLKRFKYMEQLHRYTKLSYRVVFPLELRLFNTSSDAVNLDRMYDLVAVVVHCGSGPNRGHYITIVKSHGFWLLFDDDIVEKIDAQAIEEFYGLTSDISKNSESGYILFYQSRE
Sequence of UniProt O00487 (O00487 whole entry): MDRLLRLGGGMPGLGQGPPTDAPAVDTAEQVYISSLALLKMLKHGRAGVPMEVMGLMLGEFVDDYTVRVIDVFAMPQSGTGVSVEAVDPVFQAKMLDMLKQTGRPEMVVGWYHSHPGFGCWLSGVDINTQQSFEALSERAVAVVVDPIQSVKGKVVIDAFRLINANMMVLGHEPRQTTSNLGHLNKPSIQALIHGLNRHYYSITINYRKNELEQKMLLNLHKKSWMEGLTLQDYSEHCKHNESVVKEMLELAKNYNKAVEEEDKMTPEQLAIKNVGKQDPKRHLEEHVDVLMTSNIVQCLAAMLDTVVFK
Sequence of UniProt Q9Y5K5 (Q9Y5K5 whole entry): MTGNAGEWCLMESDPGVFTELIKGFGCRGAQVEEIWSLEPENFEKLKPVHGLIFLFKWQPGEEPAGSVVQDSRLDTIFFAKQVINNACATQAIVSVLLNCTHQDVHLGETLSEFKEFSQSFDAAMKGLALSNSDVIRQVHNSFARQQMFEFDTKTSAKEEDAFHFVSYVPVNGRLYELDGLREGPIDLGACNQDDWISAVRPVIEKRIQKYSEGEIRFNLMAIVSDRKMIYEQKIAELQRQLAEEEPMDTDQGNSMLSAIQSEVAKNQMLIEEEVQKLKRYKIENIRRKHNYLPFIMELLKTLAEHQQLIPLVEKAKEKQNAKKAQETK

Target	log2 ratio of Biotin-Ahx-Ub-VS probe labelling
USP9X (UniProt Q93008)	0.0276 (inactive)
USP46 (UniProt P62068)	-0.14 (inactive)
PRPF8 (UniProt Q6P2Q9)	0.045 (inactive)
USP14 (UniProt P54578)	-0.25 (inactive)
UniProt O00487	-0.033 (inactive)
UniProt P51784	-0.0555 (inactive)
ALG13 (UniProt Q9NP73)	0.259 (inactive)
UniProt Q5T2D3	-0.206 (inactive)
UCHL5 (UniProt Q9Y5K5)	-0.227 (inactive)

Same assay, conditions: compound concentration: 200uM; treatment time: 3 h

Target	log2 ratio of Biotin-Ahx-Ub-VS probe labelling
USP9X (UniProt Q93008)	-0.109 (inactive)
USP46 (UniProt P62068)	-0.548 (inactive)
PRPF8 (UniProt Q6P2Q9)	-0.00376 (inactive)
USP14 (UniProt P54578)	0.0716 (inactive)
UniProt O00487	-0.198 (inactive)
UniProt P51784	-0.0925 (inactive)
ALG13 (UniProt Q9NP73)	0.307 (inactive)
UniProt Q5T2D3	-0.203 (inactive)
UCHL5 (UniProt Q9Y5K5)	-0.17 (inactive)
